From the supplement of paper PMC6555819

What was measured:
Assay in all cases: PBM binding z-score (relative to random genomic background probes); higher = stronger binding; sequences stand for … in GC…GCGATTGACAGCGTAGAATGAAGG
[1] = tested on: FXR:RXRa (NR concentration 270 nM, RXRa partner concentration 90 nM)
In short: (§1)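 Binding buffer was PBS pH 7.4 with 2% milk, 0.02% Triton X-100, 1 mM DTT, 0.2 mg/mL BSA and 0.4 mg/ml salmon testes DNA. In it, ligand-free nuclear receptor dimers were incubated 1 h on custom Agilent 4×180K protein-binding microarrays carrying double-stranded probes. Antibodies against each partner (one per run) detected binding, and z-scores were calculated against random background probes after regression normalization of scanned fluorescence.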

[2] = tested on: LXRa:RXRa (NR concentration 270 nM, RXRa partner concentration 90 nM)
In short: as §1

[3] = tested on: LXRa homodimer (NR concentration 270 nM)
In short: as §1

[4] = tested on: LXRb:RXRa (NR concentration 270 nM, RXRa partner concentration 90 nM)
In short: as §1

[5] = tested on: LXRb homodimer (NR concentration 270 nM)
In short: as §1

[6] = tested on: PPARa:RXRa (NR concentration 270 nM, RXRa partner concentration 90 nM)
In short: as §1

[7] = tested on: PPARg:RXRa (NR concentration 180 nM, RXRa partner concentration 90 nM)
In short: as §1

[8] = tested on: PPARg:RXRa 270nM:90nM, anti-RXR (NR concentration 270 nM, RXRa partner concentration 90 nM)
In short: as §1

[9] = tested on: PPARg:RXRa 30nM:10nM, anti-RXR (NR concentration 30 nM, RXRa partner concentration 10 nM)
In short: as §1

[10] = tested on: PPARg:RXRa 90nM:30nM, anti-RXR (NR concentration 90 nM, RXRa partner concentration 30 nM)
In short: as §1

[11] = tested on: PPARg:RXRa DBDmut IVT, anti-RXR (DBD mutation: RXRa K156A/R161A, NR concentration 270 nM, RXRa partner concentration 90 nM)
In short: as §1

[12] = tested on: PPARg:RXRa IVT, anti-PPARg (NR concentration 270 nM, RXRa partner concentration 90 nM)
In short: as §1

[13] = tested on: PPARg DBDmut:RXRa IVT, anti-PPARg (DBD mutation: PPARg1 K132A/R137A, NR concentration 270 nM, RXRa partner concentration 90 nM)
In short: as §1

[14] = tested on: PPARg DBDmut IVT, anti-PPARg (DBD mutation: PPARg1 K132A/R137A, NR concentration 270 nM)
In short: as §1

[15] = tested on: PPARg homodimer (NR concentration 180 nM)
In short: as §1

[16] = tested on: PXR:RXRa (NR concentration 270 nM, RXRa partner concentration 90 nM)
In short: as §1

[17] = tested on: PXR homodimer (NR concentration 270 nM)
In short: as §1

[18] = tested on: RARa:RXR (NR concentration 270 nM, RXRa partner concentration 90 nM)
In short: as §1

[19] = tested on: RARa homodimer (NR concentration 270 nM)
In short: as §1

[20] = tested on: RARb:RXRa (NR concentration 270 nM, RXRa partner concentration 90 nM)
In short: as §1

Row | Sequence | PBM binding z-score [1] | PBM binding z-score [2] | PBM binding z-score [3] | PBM binding z-score [4] | PBM binding z-score [5] | PBM binding z-score [6] | PBM binding z-score [7] | PBM binding z-score [8] | PBM binding z-score [9] | PBM binding z-score [10] | PBM binding z-score [11] | PBM binding z-score [12] | PBM binding z-score [13] | PBM binding z-score [14] | PBM binding z-score [15] | PBM binding z-score [16] | PBM binding z-score [17] | PBM binding z-score [18] | PBM binding z-score [19] | PBM binding z-score [20]
1 | GCGACTGGGGCAAAACAGGTTACCATAAGGTTGG | 0.267 | 0.15 | -0.287 | 0.476 | -0.432 | 1.12 | 1.22 | 0.615 | -0.338 | -0.0458 | 3.9 | 3.17 | -0.443 | -0.478 | -0.0203 | 0.334 | -0.325 | 0.794 | -0.332 | 0.897
2 | CCAGACAGGTGAAAGGTAGCTCAGTCTGGTACGC | 0.0731 | -0.0262 | -0.504 | 0.0215 | -1.1 | 2.23 | 3.22 | 4.68 | 2.78 | 4.9 | 2.97 | 1.52 | -1.06 | -0.199 | 0.596 | -0.0966 | -0.482 | 0.905 | -0.063 | 0.738
3 | TCTAGTAGGTTACCAATGGGGCATTCAGCTTTCT | 0.412 | 1.74 | -0.049 | 1.37 | 0.0938 | 2.14 | 2.38 | 2.93 | 3.2 | 2.81 | 5.22 | 5.27 | 0.435 | 0.135 | 0.405 | 0.365 | -0.176 | 0.372 | 5.32e-05 | 1.26
4 | AGCGAAAGGTCGTGAGGTGAGTATACAGAAAGGC | 5.99 | 3.84 | -0.142 | 3.17 | -0.2 | 5.26 | 4.55 | 4.97 | 1.84 | 3.25 | 0.425 | 2.63 | 0.478 | 1.08 | 1.38 | 2.81 | 0.0715 | 3.96 | 0.217 | 4.29
5 | TCTGCTAGGTGAACGATGGTCAGCTAATCTGCTA | -0.414 | -0.432 | -0.946 | -0.499 | -1.35 | 0.449 | 0.238 | 0.769 | 1.17 | 0.916 | 3.12 | 2.97 | -0.708 | -0.769 | -0.746 | -0.428 | -0.962 | -0.153 | -1.26 | 0.881
6 | AATACAGGGTCATCGTAGGCCAGGGTACGCACAG | 7.02 | 6.11 | 2.59 | 4.52 | 1.33 | 5.71 | 6.91 | 6.06 | 2.54 | 4.9 | 2.56 | 4.25 | 1.78 | 1.18 | 4.25 | 4.84 | 0.528 | 5.17 | 1.22 | 4.32
7 | AGAATGAGTTTATTAAGATCAGGGAATTGCGGTC | -0.0233 | -0.176 | 0.0886 | -0.353 | 0.198 | -0.254 | 0.0616 | -0.094 | -0.0755 | -0.195 | -0.196 | -0.106 | 0.457 | 0.0162 | 0.334 | 1.31 | 2.04 | 0.154 | 0.655 | 0.143
